High-throughput results from PubChem BioAssay.
HSP90 inh: HSP90 refolding inhibition in rabbit reticulocyte lysate; luciferase refolding luminescence, 3 h; inhibition, % at 5.6 µM; 290,000 compounds, 0.91% hits; AID 1789;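 active means inhibition above the screen-wide mean plus 3 SD, computed separately per campaign, cut at about 16% in these data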;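 further: 0% = DMSO wells and 100% = 60 µM geldanamycin wells; inhibitors lower the luminescence because luciferase stays unfolded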
LGR2 inh: blocks bursicon-induced cAMP signaling via Drosophila LGR2; HEK293 LGR2, CRE-luciferase, bursicon-stimulated, 4 h; inhibition, % at 9.99 µM; 380,000 compounds, 0.35% hits; AID 720647;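 active means drop in luminescence signal, shown as inhibition above about 50% in the replicate tests, limit read from the data, passing the limit was not always enough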;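 further: agonist challenge used bursicon conditioned medium at about half maximal strength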
LMP1 NFkB inh: inhibitors of Epstein-Barr LMP1-induced NF-kappaB reporter | LMP1-induced NF-kappaB luciferase reporter cells, luminescence | inhibition, % at 12.5 µM | 350,000 compounds, 0.69% hits | AID 504558; in the data active means inhibition above about 41%;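 further: 0% = neutral control wells and 100% = reference inhibitor control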
TROY NFkB inh: inhibitors of TROY-dependent NF-kB signaling. Q293 LMP1-TROYcd NF-kB luciferase reporter, 4 h. inhibition, % at 10 µM. 360,000 compounds, 0.98% hits;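 active means compounds whose plate-normalised and pattern-corrected inhibition of the luciferase reporter signal at the single screening dose is 50% or more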
TWEAK Fn14 block: TWEAK-Fn14 signaling inhibition | TWEAK-stimulated Fn14 reporter cells, luciferase luminescence, 8 h | inhibition, % at 10 µM | 360,000 compounds, 2% hits; in the data active means inhibition above about 50%
aDG glyco up: increases alpha dystroglycan glycosylation | Pro5-aDG cells, alpha-DG glycosylation AlphaScreen (IIH6); 0% Pro5, 100% B10-LARGE cell signal | 360,000 compounds, 0.22% hits | activation, % at 10 µM;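 active means activation of at least 8% versus controls, or a plate z-score of at least 8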;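 further: Pro5 are CHO cells carrying HIG-tagged alpha-DG that lacks glycosylation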
Starred values were filed as active, the others as inactive; ? = inconclusive; nt = not tested or not shown. Most compounds without a hit are left out; they make up all but 2.6% or so of the library.

SMILES	HSP90 inh	LGR2 inh	LMP1 NFkB inh	TROY NFkB inh	TWEAK Fn14 block	aDG glyco up
CC(C)CCn1c(N)c(S(=O)(=O)c2cccs2)c2nc3ccccc3nc21	3.4	31.1	-19.4	86.3*	90.2*	1.0
COc1ccc(S(=O)(=O)N(C)C[C@@H]2Oc3c(NS(=O)(=O)c4ccccc4)cccc3C(=O)N([C@H](C)CO)C[C@@H]2C)cc1	nt	7.5	nt	nt	nt	nt
CC(=O)C(=Cc1ccc(Cl)cc1)C(=O)c1ccccc1	nt	16.0	nt	19.4	94.6*	-0.3
O=C(Nc1cccc(C(F)(F)F)c1)Nc1nnc([C@@H]2C[C@H](O)[C@@H](CO)O2)s1	nt	nt	nt	6.6	55.1*	0.1
CC(=O)Nc1cc(-c2cccc(NS(C)(=O)=O)c2)cn2c(-c3ccc(F)c(Cl)c3)cnc12	nt	13.1	nt	-2.2	91.8*	0.7
Cc1noc(C)c1C(=O)N(C)C[C@H]1OCc2ccccc2-c2ccccc2C(=O)N([C@H](C)CO)C[C@@H]1C	nt	-2.7	nt	nt	nt	nt
c1ccc(-c2cc3nc(NCC4CC4)nc(NCC4CCCCC4)c3s2)cc1	nt	-35.2	nt	15.1	56.0*	3.2
Nc1ccc(Oc2ccccc2-c2ccccc2)cc1	nt	nt	29.4	68.5*	82.5*	-0.1
CC(=O)Nc1ccc(-c2ccnc3c2CC(C(=O)Nc2cccc(Oc4ccccc4)c2)O3)cc1 (configuration not stated)	nt	2.1	nt	22.0	39.9	0.0
CCC(c1nnnn1-c1ccc2c(c1)OCCO2)N1CCN(C/C=C/c2ccccc2)CC1 (configuration not stated)	nt	-15.9	nt	26.7	58.4*	-0.1
CCN(C[C@H]1N[C@@](CC)(C(=O)OC)[C@H]2C(=O)N(C)C(=O)[C@@H]12)S(=O)(=O)c1ccc(C(F)(F)F)cc1	nt	-0.9	-2.8	10.1	4.4	0.0
COC(=O)N(C)C[C@@H]1OCc2cn(nn2)CCCC(=O)N([C@@H](C)CO)C[C@@H]1C	nt	-7.0	nt	nt	nt	nt
O=C(O)C1CCC(CNCc2ccccc2Cl)CC1 (configuration not stated)	0.4	0.3	7.6	6.1	55.9*	-0.2
COc1cc(/C=C/C(=O)N2CCC=CC2=O)cc(OC)c1OC	nt	100.1*	21.8	39.6	91.6*	0.5
Cc1nn(CCc2nn[nH]n2)c2nc(C(F)(F)F)cc(C(F)(F)F)c12	-2.4	nt	-11.8	32.2	-1.2	-0.1
CCOC(=O)c1c(C)[nH]c(C)c1C(=O)CSc1nc2ccccc2n1CC	2.3	7.9	3.9	8.6	2.4	-0.1
CCOC(=O)/C=C/C(=O)Nc1ccc(S(=O)(=O)Nc2c(C)cc(C)cc2C)cc1	-2.5	16.7	-11.9	50.3*	27.0	0.0
COc1ccc(CN(C)C[C@@H]2OCCCC[C@@H](C)Oc3ccc(NC(=O)Nc4ccccc4)cc3C(=O)N([C@@H](C)CO)C[C@@H]2C)cc1	nt	-5.9	nt	nt	nt	nt
CCOC(=O)C1=C(C)NC(=O)NC1c1cn(-c2ccccc2)nc1-c1cccs1 (configuration not stated)	-0.1	nt	1.5	-11.6	-17.2	-0.1
NC(=S)N=Nc1ccc(NN=C(N)N)cc1	-0.3	9.7	86.3*	17.3	11.6	0.6
COc1cc(NC(=O)C2=C(N3CCOCC3)/C(=C\c3ccc(Br)cc3)CC2)cc(OC)c1OC	5.7	16.1	7.0	11.4	13.8	0.2
CCCNC(=O)N(C)C[C@H]1Oc2cc(-c3ccc(C)cc3)ccc2S(=O)(=O)N([C@@H](C)CO)C[C@H]1C	nt	-12.6	nt	nt	nt	nt
COc1ccc(-c2csc(NC(=O)c3ccc(OCC(=O)N4CCOCC4)c(OC)c3)n2)cc1OC	-3.7	nt	20.2	70.8*	81.5*	-1.0
CCC(=O)N1C[C@H](O)COC[C@@H]2O[C@H](CC(=O)NCc3cc(F)cc(F)c3)CC[C@H]21	nt	-9.3	nt	nt	nt	nt
CCCNC(=O)c1cc(-c2ccc3c(c2)OCO3)on1	13.6	-21.3	-12.4	-14.5	50.6*	-0.1
SMILES	HSP90 inh	LGR2 inh	LMP1 NFkB inh	TROY NFkB inh	TWEAK Fn14 block	aDG glyco up
Cc1cccc(COC(=O)Nc2ccc(NC(=O)c3ccccc3Cl)cc2)c1	3.0	11.4	1.3	6.4	6.3	0.2
CN(CCC#N)c1ccc(/C=C(\C#N)c2ccccn2)cc1	1.8	73.0*	-15.6	40.0	52.0*	0.7
COc1ccccc1OCCC(=O)OCC(=O)NCc1ccc(F)cc1	nt	8.1	69.1*	-5.4	-5.5	0.0
CC(=O)NC(=S)Nc1sc2c(c1C#N)CCCCC2	3.9	21.1	-8.1	58.6*	67.3*	-0.2
COCC(=O)Nc1ccc2c(c1)OC[C@H](C)N(C(=O)CC1CC1)C[C@@H](C)[C@H](OC)CN(C)C2=O	nt	2.5	nt	nt	nt	nt
C=CCc1c(C)nc2cc(-c3ccc(C)cc3)[nH]n2c1=O	10.0	?	11.7	36.9	63.0*	0.1
COc1ccc(CN(C)C[C@H]2Oc3ccc(NC(=O)Cn4cnnn4)cc3C(=O)N([C@@H](C)CO)C[C@@H]2C)cc1	nt	12.8	nt	nt	nt	nt
CC(=O)NNc1ncnc2c1cnn2-c1ccc(C)c(C)c1	5.1	-4.6	6.6	53.9*	65.6*	-0.1
CC(=O)Nc1ccc(/C=N/Nc2nc3ccccc3s2)cc1	-3.3	-50.3	-17.7	13.8	25.7	-0.1
CC(=O)Nc1cccc(-c2ccnc3c2CC(C(=O)Nc2cccc(Oc4ccccc4)c2)O3)c1 (configuration not stated)	nt	19.5	nt	40.9	57.1*	-0.2
Cc1ccc(NC(=S)NCCSc2ccc(Cl)cc2)cc1	3.8	-19.9	-8.6	9.8	-10.6	0.0
O=C(C[C@@H]1CC[C@H]2NC[C@H](O)COC[C@@H]2O1)Nc1ccc(-c2ccccc2)cc1	nt	-2.7	nt	nt	nt	nt
CCCN(C)C[C@@H]1Oc2cc(C3=CCCC3)ccc2S(=O)(=O)N([C@H](C)CO)C[C@@H]1C	nt	6.0	nt	nt	nt	nt
C[C@@H]1CN([C@@H](C)CO)C(=O)c2cc(Br)cnc2O[C@@H]1CN(C)C(=O)c1ccccc1	nt	-24.2	nt	nt	nt	nt
N#C/C(N=Nc1ccccc1O)=N\Nc1ccccc1O	nt	4.8	-25.6	46.4	87.5*	-0.2
C[C@@H]1CN([C@@H](C)CO)C(=O)c2cccc(NC(=O)C3CCCCC3)c2O[C@H]1CN(C)Cc1ccccc1	nt	8.9	nt	nt	nt	nt
CCCc1[nH]c2ccc(C(=O)OC)cc2c1CCC	-0.3	-4.5	-1.8	-41.7	-15.9	0.2
C[C@H]1CN([C@@H](C)CO)C(=O)c2cccc(NC(=O)CCCCCC(=O)Nc3ccccc3N)c2O[C@@H]1CN(C)S(C)(=O)=O	nt	19.0	nt	nt	nt	nt
O=C(N[C@H]1CC[C@@H](CC(=O)N2CCC(Cc3ccccc3)CC2)O[C@@H]1CO)c1cnccn1	nt	9.1	nt	nt	nt	nt
CCN(c1cccc(C)c1)S(=O)(=O)c1ccc2c(c1)CCN2C(C)=O	1.7	nt	9.1	34.5	93.4*	0.0
CCCCOc1ccc(C(=O)Nc2ccc(N3CCN(C(=O)C(C)C)CC3)cc2)cc1	-0.7	nt	11.7	23.2	59.0*	1.2
COc1ccc(S(=O)(=O)Nc2cccc3c2O[C@H](CN(C)S(C)(=O)=O)[C@H](C)CN([C@@H](C)CO)C3=O)cc1	nt	8.7	nt	nt	nt	nt
